Data on 18 molecules can be found in PubChem BioAssay (EPA / NIEHS).

The structures appear in SMILES notation. Where “and” joins values, the source holds several entries; their conditions need not be identical. Equal values may be shown once. Calls of active or inactive are those of the source. Rule for the calls: active = hit-call score of the fitted dose curve at least 0.9, where 1 is the maximum; inactive = score below 0.9.

Read-out in this experiment: Basic fibroblast growth factor (bFGF), FGF2 (gene 2247)
Description: BSK_MyoF_bFGF: BioMAP Diversity Plus: MyoF Assay for Basic fibroblast growth factor (bFGF) Biomarker Activity (AID 2284246). The conditions noted are these: primary human lung fibroblasts. In a few lines: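 bFGF was measured by ELISA in primary human lung fibroblasts 24 h after chemical addition. Signal was analysed as positive-direction change relative to DMSO baseline.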
Regarding `CC(CCl)OP(=O)(OC(C)CCl)OC(C)CCl` (stereo not drawn), the outcome was inactive. For `OCCCC(F)(F)C(F)(F)C(F)(F)F`, the outcome was inactive. `O=C(O)C(F)(F)C(F)(F)OC(F)(F)F`: the outcome was inactive. In the case of `OCC(F)(F)C(F)(F)C(F)(F)C(F)F`, the result was inactive. With `O=C(CC(=O)C(F)(F)C(F)(F)F)C(F)(F)F`, the outcome was inactive.

Turning to `O=C(Cl)C(F)(F)C(F)(F)C(F)(F)C(F)(F)C(F)(F)C(F)(F)C(F)(F)C(F)(F)F`, the result was inactive.

With `C=C(C)C(=O)OCC(F)(F)C(F)(F)C(F)(F)F`, the outcome was inactive.

Take `FC(F)(F)C(F)(F)C(F)(F)C(F)(F)C(F)(F)C(F)(F)CCS`: the result was inactive. As for `FC(F)(F)C(F)(F)C(F)(F)C(F)(F)C(F)(F)C(F)(F)C(F)(F)C(F)(F)CCS`, the result was inactive.

`OCCCC(F)(F)C(F)(F)C(F)(F)C(F)(F)C(F)(F)C(F)(F)C(F)(F)F`: the AC50 – broadly, the concentration at which the activity in the assay is half-maximal – was 50.9 µM (active) and 57.8 µM (active). For the molecule `CCO[Si](CCC(F)(F)C(F)(F)C(F)(F)C(F)(F)C(F)(F)C(F)(F)F)(OCC)OCC`, the result was inactive. As to `FC(F)(F)C(F)(F)C(F)(F)CI`, the outcome was inactive. Regarding `O=S(=O)(O)C(F)(F)C(F)(F)C(F)(F)C(F)(F)C(F)(F)C(F)(F)C(F)(F)F`, the result was inactive.

In the case of `O=C(O)C(F)(F)C(F)(F)C(F)(F)C(F)(F)F`, the outcome was inactive. Regarding `O=C(O)C(F)(F)C(F)(F)C(F)(F)F`, the outcome was inactive. Still for that read-out and setting: then `FC(F)(F)C(F)(F)C(F)(F)C(F)(F)C(F)(F)C(F)(F)C(F)(F)C(F)(F)F`, with “inactive”; and `FC(F)(F)C(F)(F)C(F)(F)C(F)(F)CCI`, with “inactive”; and `CCCCCCCOC(=O)c1ccccc1C(=O)OCCCCCCC`, with “inactive”.
